Out of some 310,000 compounds screened, about 14,000 (4.5%) showed an effect of 50% or more. Effects have a minus sign here. Many of the other results were omitted from the sample, so strong results are more common in it than they were.
Target: human ether-à-go-go-related gene (hERG) potassium channel (human, UniProt Q12809)
Test: primary screen, population patch clamp on CHO cells stably expressing hERG; higher = less effect of the substance
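Note: peak tail current of the secondary pulse compared with the same well before compound.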

Chain of human ether-à-go-go-related gene (hERG) potassium channel (Q12809 whole entry, looked up): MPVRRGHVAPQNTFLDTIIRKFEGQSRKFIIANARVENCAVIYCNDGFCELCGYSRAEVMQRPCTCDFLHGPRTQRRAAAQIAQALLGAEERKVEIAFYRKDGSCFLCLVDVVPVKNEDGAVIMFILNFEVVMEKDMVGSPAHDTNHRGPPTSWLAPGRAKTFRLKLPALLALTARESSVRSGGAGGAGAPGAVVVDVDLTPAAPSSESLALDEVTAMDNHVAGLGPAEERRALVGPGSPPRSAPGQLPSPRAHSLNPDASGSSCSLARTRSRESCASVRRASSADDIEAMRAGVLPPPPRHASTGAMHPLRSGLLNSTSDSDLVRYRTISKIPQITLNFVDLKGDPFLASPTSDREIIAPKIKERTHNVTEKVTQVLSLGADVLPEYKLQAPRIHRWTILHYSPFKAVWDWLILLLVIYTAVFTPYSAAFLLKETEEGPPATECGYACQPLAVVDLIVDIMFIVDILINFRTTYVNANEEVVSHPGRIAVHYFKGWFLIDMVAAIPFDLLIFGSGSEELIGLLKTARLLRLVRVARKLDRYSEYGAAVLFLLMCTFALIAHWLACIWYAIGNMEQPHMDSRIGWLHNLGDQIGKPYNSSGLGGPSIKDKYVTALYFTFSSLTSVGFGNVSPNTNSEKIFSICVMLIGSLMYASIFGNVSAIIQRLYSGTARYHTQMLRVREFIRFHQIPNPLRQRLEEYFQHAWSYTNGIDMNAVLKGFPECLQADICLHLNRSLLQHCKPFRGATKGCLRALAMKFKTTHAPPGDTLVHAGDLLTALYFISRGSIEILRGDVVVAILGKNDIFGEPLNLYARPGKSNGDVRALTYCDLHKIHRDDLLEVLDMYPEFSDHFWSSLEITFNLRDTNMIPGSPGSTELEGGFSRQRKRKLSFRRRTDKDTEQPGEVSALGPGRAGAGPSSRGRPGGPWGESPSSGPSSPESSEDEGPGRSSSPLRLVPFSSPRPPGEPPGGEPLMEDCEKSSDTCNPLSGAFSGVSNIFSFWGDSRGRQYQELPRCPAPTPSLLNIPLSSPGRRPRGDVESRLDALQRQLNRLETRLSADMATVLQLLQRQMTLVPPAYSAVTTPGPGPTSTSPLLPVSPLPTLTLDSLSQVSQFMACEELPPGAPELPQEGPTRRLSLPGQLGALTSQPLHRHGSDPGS

Structure (SMILES) | hERG current change (%, negative = inhibition) at 10uM [%]
CC(=O)Nc1ccc(C(=O)OCCC(C)C)cc1 | -17.4
Cl.O=C(c1ccc(F)cc1)C(CCCCCC(CN1CCOCC1)C(=O)c1ccc(F)cc1)CN1CCOCC1 (stereo not shown) | -86.8
O=C(CN1CCC(C(O)(c2ccccc2)c2ccccc2)CC1)Nc1ccccc1 | -42.1
Cc1ccc(C(NC(=O)c2ccccc2S(C)(=O)=O)c2ccccc2)cc1 (stereo not shown) | -30.3
COc1ccc(S(=O)(=O)N[C@@H](Cc2ccccc2)C(=O)N2CC[C@@]3(O)CCCC[C@H]3C2)cc1 | -14.9
Cc1ccc2c(CC(=O)N3CCN(c4ccccc4)CC3)coc2c1 | -22
NC(=O)c1ccc(NCC2CCCO2)c([N+](=O)[O-])c1 (stereo not shown) | 12.7
CC(=O)Nc1ccc(S(=O)(=O)N2CCN(c3nc(C)cc(C)n3)CC2)cc1 | 5.68
NC(=S)Nc1ncc(C(F)(F)F)cc1Cl | 12.2
O=C(Nc1nc(-c2ccccn2)cs1)c1cccc(-n2cnnn2)c1 | -5.61
CCCCCn1c(C(C)NC(=O)CCC)nc2ccccc21 (stereo not shown) | -48.4
NS(=O)(=O)c1ccc(CNC(=O)CCC2CCCCC2)cc1 | -2.5
COc1ccc(Nc2nnc(-c3ccc(C(=O)NCCO)cc3)c3ccccc23)cc1 | -4.6
CC(=O)Nc1ccn(-c2ccccc2)n1 | 8.89
O=C(NN=C1CCCCC1)Nc1ccccc1Cl | 3.82
CC1CN(CC(O)COc2ccccc2C(C)(C)C)CC(C)O1.Cl (stereo not shown) | -10.1
CC(C)CCNC(=O)CCCc1ccccc1 | 14.5
CCCCCCn1c(CN2CCCCC2)nc2c1c(=O)n(C)c(=O)n2C | -35.7
Cc1ccc2cc(/C=C/C(=O)c3ccco3)c(Cl)nc2c1 | 15.2
O=C(COc1ccc2ccc(=O)oc2c1)NC1CCCCC1 | 1.43
CCC(=O)C1CCCN(C(=O)CCc2nnc(-c3ccc4c(c3)OCO4)o2)C1 (stereo not shown) | -8.82
O=C(c1ccc(Cl)c(S(=O)(=O)N2CCOCC2)c1)N1CCN(c2ccccc2F)CC1 | -15.1
CCOC(=O)c1ccc(N2C(=O)C3CC=C(C)CC3C2=O)cc1 (stereo not shown) | 7.74
COc1ccc(CCC(C)NCc2cc(OC)cc(OC)c2)cc1 (stereo not shown) | -42.3

Structure (SMILES) | hERG current change (%, negative = inhibition) at 10uM [%]
O=C(NCc1ccc(Cl)s1)C1CCC(=O)N(CCc2cccc(F)c2)C1 (stereo not shown) | -60.2
Cc1ccc(C)c(CSC2=NCCN2C(=O)Cc2ccc([N+](=O)[O-])cc2)c1 | -4.06
Cc1ccc(C(=O)C(C)OC(=O)CCN=C2NS(=O)(=O)c3ccccc32)cc1 (stereo not shown) | 6.4
O=C(NCc1cccc(Cl)c1)c1ccc(CS(=O)Cc2ccc(Cl)cc2)o1 (stereo not shown) | -62.1
Cc1ccc2nc(Nc3ccccc3O)nc(-c3ccccc3)c2c1 | 14.3
Cn1cc(C(=O)c2ccccc2)cc1-c1nc2ccccc2n1C | -41.9
COc1ccnc2c1c(=O)n(Cc1ccc(F)cc1)c(=O)n2C | -6.22
Cc1ccc(OCCSc2nc3ccccc3n2CCC(=O)O)cc1 | 9.74
CCN1/C(=C/C=C/C=C/C=C/c2sc3ccccc3[n+]2CC)Sc2ccccc21.[I-] | -49.5
CCN(CC)CCOc1ccc2c(c1)C(=NO)c1cc(OCCN(CC)CC)ccc1-2.Cl | -16.4
CCc1nc(Nc2ccncc2)c2oc3ccccc3c2n1.Cl | -58.5
CC(C)C(c1nnnn1Cc1ccc(F)cc1)N1CCN(C2CCCCC2)CC1 (stereo not shown) | -61.3
COc1ccc(Nc2nnc(SCc3cn4c(C)cccc4n3)s2)cc1 | -52.2
O=C(NCCS(=O)(=O)N1CCN(c2ccccc2)CC1)C1CC1 | 3.93
O=C(COc1ccc(Cl)cc1)N1CCN(c2ccc([N+](=O)[O-])c(N3CCOCC3)c2)CC1 | -71.5
COc1ccc(CN2CCN(Cc3ccc(CO)o3)CC2CCO)cc1C (stereo not shown) | -8.64
CCCCC(=O)N1CCN(c2nc3ccc(Br)cc3s2)CC1 | -69.4
CCC1CCCCN1Cc1ccc(OC)c(C)c1C (stereo not shown) | -31.2
CC1CC(c2ccccc2)n2nc(N3C(=O)c4ccccc4C3=O)nc2N1 (stereo not shown) | 12.4
O=C(c1ccco1)N1CCC(c2nc(-c3ccccc3Cl)no2)CC1 | -11.5
CC1CCCCN1C/C=C/c1ccccc1[N+](=O)[O-] (stereo not shown) | -39
Cc1csc(NC(=O)CSc2ccc(-c3ccccc3)nn2)n1 | -66.9
Cc1cc(C(=O)N2CCCC(N3CCN(c4ccc(F)cc4)CC3)C2)c(C)o1 (stereo not shown) | -59.1
CCOC(=O)C1CCCN(C(=S)Nc2cccc(Cl)c2)C1 (stereo not shown) | -5.74

Structure (SMILES) | hERG current change (%, negative = inhibition) at 10uM [%]
O=C(NCC1CCCO1)C1CCCN(Cc2cnn(-c3ccccc3)c2-n2cccc2)C1 (stereo not shown) | -11.2
COc1ccc(S(=O)(=O)N(C)CC(=O)NCc2ccc3c(c2)OCO3)cc1 | -8.31
CC(C)NC(=O)c1ccc(S(=O)(=O)N(C)C)cc1 | 0.0301
O=C(c1ccc(Cl)c(S(=O)(=O)N2CCCCC2)c1)N1CCN(c2ccccc2)CC1 | -26.5
O=C(NCc1ccccc1)c1ccc(CS(=O)Cc2ccc(Cl)cc2)o1 (stereo not shown) | -62.5
O=C(NC(=S)Nc1ccccc1N1CCOCC1)c1cccc([N+](=O)[O-])c1 | 17.6
COc1ccc(NC(=O)C/C(C)=N/NC(=O)CCc2ccccc2)c(OC)c1 | 4.6
OCCC1CN(C2CCN(c3ccccc3F)CC2)CCN1Cc1ccccc1 (stereo not shown) | -61.8
Cc1cccc(NC(=O)C(=O)NCc2ccc3c(c2)OCO3)c1C | -16.5
COc1ccc(/C=N/OCC(=O)N2CC3(C)CC2CC(C)(C)C3)cc1OC (stereo not shown) | -3.72
Cc1cc(C(=O)N2CCN(c3ccc([N+](=O)[O-])cc3)CC2)n[nH]1 | -78.5
Cl.N[C@@H](Cc1c[nH]c2ccccc12)c1nnc(SCc2c(F)cccc2Cl)o1 | 1.99
CCN(CC)CCCN(C(C)=O)c1nc(-c2cc(OC)ccc2OC)cs1.Cl | -65.8
CN1CCCN(c2ccc([N+](=O)[O-])nc2)CC1 | 2.45
CC(C)N(Cc1cnn(C)c1)Cc1nc(-c2ccc(Cl)cc2)no1 | 3.63
CN(CC(=O)NNC(=O)CNC(=O)c1ccccc1Cl)S(=O)(=O)c1ccc(Cl)cc1 | 9.57
CC(C)(C)C(=O)N1CCN(c2ccc(NC(=O)c3ccc([N+](=O)[O-])o3)cc2)CC1 | 10.2
Cc1ccccc1C(=O)Nc1ccc(N2CCN(C)CC2)nc1 | -1.6
Cc1cc2ncn(/N=C/c3ccc([N+](=O)[O-])o3)c2cc1C | -0.858
Cc1cc(Cl)c(S(=O)(=O)N2CCCCCC2)cc1OCC(=O)NC1CCCCC1 | -18.6
CN(C)/C=N/c1cnc(C(=O)c2ccc(Cl)cc2)n1C | 5.58
OCC1(Cc2ccc(Cl)cc2)CCN(CCCc2ccccc2)CC1 | -83.9
c1ccc2c(N3CCCCC3)nc(N3CCCCC3)nc2c1 | -39.1
COc1ccc(C(=O)OCn2nnc3ccccc3c2=O)cc1OC | 8.71

Structure (SMILES) | hERG current change (%, negative = inhibition) at 10uM [%]
CCCS(=O)(=O)N1CCN(Cc2ccc([N+](=O)[O-])cc2)CC1.O=C(O)C(=O)O | -51.9
COc1ccc(S(=O)(=O)N2CCN(Cc3cccc(F)c3)CC2)cc1 | -3.34
CC1=C(C(=O)Nc2ccccn2)C(c2ccc(F)cc2)n2ncnc2N1 (stereo not shown) | -13.1
CC(Oc1ccccc1)C(=O)NNS(=O)(=O)c1ccc([N+](=O)[O-])cc1 (stereo not shown) | 13.4
COc1ccc2[nH]c(C(=O)N3CCC(n4nccc4NC(=O)C4CC4)CC3)c(C)c2c1 | -30.4
COCCc1ncc(CN2CCCC(C(=O)Nc3cccc(-c4cccc(C)c4)c3)C2)cn1 (stereo not shown) | -56.6
O=C(NCCc1ccccc1)C1CCN(C2CCN(Cc3ccc(CO)o3)CC2)CC1 | 18.2
O=c1nccc(Nc2ccccc2)[nH]1 | 16.4
CCC(=O)Nc1cc(Cl)ccc1N1CCN(C(=O)CC)CC1 | -24.9
CN(CCCC(=O)NC1CC(C)(C)NC(C)(C)C1)S(=O)(=O)c1ccc([N+](=O)[O-])cc1 | 12.5
NC(=O)NC(=O)CSc1nnc(-c2ccco2)n1Cc1ccccc1 | 5.78
CCN(CC(=O)Nc1c(F)cccc1F)C(=O)c1ccc2c(c1)S(=O)(=O)N=C1CCCCCN12 | 9.69
CCNC(=O)CC1C(=O)N(c2ccccc2)C(=O)N1CCC(C)C (stereo not shown) | 5.26
COc1ccc2c(c1)cc1n2CCN2CCCN=C12.Cl | -51.6
O=C1C2CCCCN2C(=O)N1CCCCN1CCN(c2cccc(Cl)c2)CC1 (stereo not shown) | -60.6
O=C(Nc1ccc(N2CCOCC2)nc1)c1ccc(C(F)(F)F)cc1 | 16.6
CC(Nc1ncnc2sccc12)c1ccccc1 (stereo not shown) | -29.8
O=C(Nc1ccc(C(F)(F)F)cc1)N1CCN(c2ccnc3cc(Cl)ccc23)CC1 | -62.2
Cn1cc(C(c2ccccn2)c2cn(C)c3ccccc23)c2ccccc21 | 8.3
CCc1cc2c(=O)n(N)c(CCC(=O)O)nc2s1 | -8.56
O=c1c2c3nc4ccccc4nc3n(/N=C/c3ccccn3)c2ncn1-c1ccccc1 | 19.8
COc1cc(O)c(C(CCN2CCOCC2)c2ccc3c(c2)OCO3)c(OC)c1 (stereo not shown) | -59.5
